# Data reported in PMC8384837, “Expanding the binding specificity for RNA recognition by a PUF domain”.
# Experiments:
# Assay in all cases: yeast three-hybrid, YBZ-1, SC-Leu-His + 0.5 mM 3-AT, 4 days
# Conditions in all cases: tags: N-Gal4 AD-HA kept; label: inside an RPR1-promoter hybrid RNA with tandem MS2 sites; ssRNA
# PUM1 PUF domain R4-PFS = PUM1 PUF domain R4-PFS (Homo sapiens, UniProt Q14671 828-1176, N971P;H972F;Q975S)
# How it was run: (§1)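 The interaction score is the logarithmic change in variant frequency from input to selection. It uses log2, with a pseudocount of 1 for absent variants, and frequencies came from PCR-amplified, Illumina-sequenced repeat regions. The libraries were Pumilio-1 PUF domains randomized at the three base-contacting residues per repeat, co-expressed with matching RNA elements in strain YBZ-1 (LexA–MS2 coat fusion, HIS3 reporter). Plating lasted four days on SC-Leu (input) or SC-Leu-His + 0.5 mM 3-AT (selection).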
# PUM1 PUF domain R6-SFG = target: T1, PUM1 PUF domain R6-SFG (Homo sapiens, UniProt Q14671 828-1176, N1043S;Y1044F;Q1047G)
# T1 sequence: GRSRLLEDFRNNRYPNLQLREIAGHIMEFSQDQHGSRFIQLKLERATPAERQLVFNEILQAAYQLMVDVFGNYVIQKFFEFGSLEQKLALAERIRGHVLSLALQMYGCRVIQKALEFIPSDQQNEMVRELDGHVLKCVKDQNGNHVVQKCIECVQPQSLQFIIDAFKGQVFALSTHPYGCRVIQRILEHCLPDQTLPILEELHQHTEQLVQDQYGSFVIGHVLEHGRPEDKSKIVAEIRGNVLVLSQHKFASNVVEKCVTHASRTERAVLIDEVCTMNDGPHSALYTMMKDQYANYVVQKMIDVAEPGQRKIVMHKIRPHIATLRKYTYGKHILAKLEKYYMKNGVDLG
# How it was run: as §1
# PUM1 PUF domain R4-PWS = PUM1 PUF domain R4-PWS (Homo sapiens, UniProt Q14671 828-1176, N971P;H972W;Q975S)
# How it was run: as §1
# PUM1 PUF domain R8-SYW = PUM1 PUF domain R8-SYW (Homo sapiens, UniProt Q14671 828-1176, N1122S;Q1126W)
# How it was run: as §1
# PUM1 PUF domain R3-SHG = PUM1 PUF domain R3-SHG (Homo sapiens, UniProt Q14671 828-1176, C935S;R936H;Q939G)
# How it was run: as §1
# PUM1 PUF domain R7-LNS = PUM1 PUF domain R7-LNS (Homo sapiens, UniProt Q14671 828-1176, S1079L;E1083S)
# How it was run: as §1
# PUM1 PUF domain R7-LSC = PUM1 PUF domain R7-LSC (Homo sapiens, UniProt Q14671 828-1176, S1079L;N1080S;E1083C)
# How it was run: as §1
# PUM1 PUF domain R7-CRR = PUM1 PUF domain R7-CRR (Homo sapiens, UniProt Q14671 828-1176, S1079C;N1080R;E1083R)
# How it was run: as §1
# PUM1 PUF domain R7-RRR = PUM1 PUF domain R7-RRR (Homo sapiens, UniProt Q14671 828-1176, S1079R;N1080R;E1083R)
# How it was run: as §1
# PUM1 PUF domain R7-QFR = PUM1 PUF domain R7-QFR (Homo sapiens, UniProt Q14671 828-1176, S1079Q;N1080F;E1083R)
# How it was run: as §1
sequence,measurement,setting,value
GGCUAGAACUAGUGGAUCCCCCGGCGCCCGGCGGCUCGAGCCCGGGUAAGUGUAUAUAGUCUGCAUGCCGCCGGGCGCCAUGCCUGCAGGUCGACUCUAGAAAACAUG,binding signal,PUM1 PUF domain R4-PFS,4.11 log2 enrichment (interaction score)
GGCUAGAACUAGUGGAUCCCCCGGCGCCCGGCGGCUCGAGCCCGGGUAAGUGUAAAUAGUCUGCAUGCCGCCGGGCGCCAUGCCUGCAGGUCGACUCUAGAAAACAUG,binding signal,PUM1 PUF domain R6-SFG,4.88 log2 enrichment (interaction score)
same,binding signal,PUM1 PUF domain R4-PWS,6.05 log2 enrichment (interaction score)
same,binding signal,PUM1 PUF domain R8-SYW,3.33 log2 enrichment (interaction score)
same,binding signal,PUM1 PUF domain R3-SHG,3.6 log2 enrichment (interaction score)
GGCUAGAACUAGUGGAUCCCCCGGCGCCCGGCGGCUCGAGCCCGGGUAAGUGUAAUUAGUCUGCAUGCCGCCGGGCGCCAUGCCUGCAGGUCGACUCUAGAAAACAUG,binding signal,PUM1 PUF domain R3-SHG,0.72 log2 enrichment (interaction score)
GGCUAGAACUAGUGGAUCCCCCGGCGCCCGGCGGCUCGAGCCCGGGUAAGUGUAAGUAGUCUGCAUGCCGCCGGGCGCCAUGCCUGCAGGUCGACUCUAGAAAACAUG,binding signal,PUM1 PUF domain R3-SHG,2.83 log2 enrichment (interaction score)
GGCUAGAACUAGUGGAUCCCCCGGCGCCCGGCGGCUCGAGCCCGGGUAAGUGUACAUAGUCUGCAUGCCGCCGGGCGCCAUGCCUGCAGGUCGACUCUAGAAAACAUG,binding signal,PUM1 PUF domain R4-PFS,5.13 log2 enrichment (interaction score)
same,binding signal,PUM1 PUF domain R4-PWS,4.61 log2 enrichment (interaction score)
GGCUAGAACUAGUGGAUCCCCCGGCGCCCGGCGGCUCGAGCCCGGGUAAGUUUAAAUAGUCUGCAUGCCGCCGGGCGCCAUGCCUGCAGGUCGACUCUAGAAAACAUG,binding signal,PUM1 PUF domain R7-LNS,5.15 log2 enrichment (interaction score)
same,binding signal,PUM1 PUF domain R7-LSC,4.33 log2 enrichment (interaction score)
same,binding signal,PUM1 PUF domain R7-CRR,2.87 log2 enrichment (interaction score)
same,binding signal,PUM1 PUF domain R7-RRR,3.77 log2 enrichment (interaction score)
GGCUAGAACUAGUGGAUCCCCCGGCGCCCGGCGGCUCGAGCCCGGGUAAGUCUAAAUAGUCUGCAUGCCGCCGGGCGCCAUGCCUGCAGGUCGACUCUAGAAAACAUG,binding signal,PUM1 PUF domain R7-QFR,2.43 log2 enrichment (interaction score)
same,binding signal,PUM1 PUF domain R7-LNS,0.35 log2 enrichment (interaction score)
same,binding signal,PUM1 PUF domain R7-CRR,0.18 log2 enrichment (interaction score)
same,binding signal,PUM1 PUF domain R7-RRR,3.52 log2 enrichment (interaction score)
